Laboratory results reported in PubChem BioAssay (EPA / NIEHS).
Results filed as inconclusive are left out. Calls of active or inactive are those of the source. The calls were made as follows, unless noted: active = hit-call score of the fitted dose curve at least 0.9, where 1 is the maximum; inactive = score below 0.9.

How the values were obtained:
[1] = ATG_TAL_CIS: Attagene CIS-FACTORIAL HepG2 Assay for human TAL Basal Promoter (AID 2282966); conditions: HepG2 Attagene cis-factorial TAL promoter reporter; actives raise or lower the signal;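 also: background control endpoint measuring basal TAL promoter reporter mRNA not a specific factor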
Summary of the method: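 HepG2 cells were transiently transfected with promoter-driven multiplexed reporter units and dosed for 24 h. Reporter mRNA was measured by RT-PCR with capillary electrophoresis fluorescence; bidirectional fits used DMSO as baseline, serving as a background control.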

[2] = ATG_TGFb_CIS: Attagene CIS-FACTORIAL HepG2 Assay for human Transforming Growth Factor (TGF) (AID 2282967); conditions: HepG2 Attagene CIS TGFb reporter, mRNA transcription; actives raise or lower the signal
Summary of the method: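 Transcript-level reporter readout: HepG2 transfectants, 24 h exposure, RNA to cDNA, reporter-specific PCR, fluorescent primer extension, capillary sizing against ROX standards. Gain- or loss-of-signal relative to DMSO.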

[3] = ATG_VDRE_CIS: Attagene CIS-FACTORIAL HepG2 Assay for human Vitamin D Receptor Element (VDRE) (AID 2282968); conditions: HepG2 VDRE cis-reporter transcription, actives raise or lower the signal
Summary of the method: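 Cell-based multiplexed reporter format in human liver HepG2 cells, 24 h post-dose. Fluorescence from capillary electrophoresis of reporter cDNA gives the signal, with DMSO as negative control and baseline.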

[4] = target: Steroid hormone receptor ERR1 (Homo sapiens) (UniProt P11474); assay: ATG_ERRa_TRANS: Attagene TRANS-FACTORIAL HepG2 Assay for human Estrogen-Related Receptor alpha (ERRa) (AID 2282971; active = hit-call score of the fitted dose curve at least 0.9, where 1 is the maximum); conditions: HepG2 Attagene TRANS reporter, ERRa transactivation
Chain of Steroid hormone receptor ERR1 (Homo sapiens) (P11474 whole entry, looked up, the tested form may be a part): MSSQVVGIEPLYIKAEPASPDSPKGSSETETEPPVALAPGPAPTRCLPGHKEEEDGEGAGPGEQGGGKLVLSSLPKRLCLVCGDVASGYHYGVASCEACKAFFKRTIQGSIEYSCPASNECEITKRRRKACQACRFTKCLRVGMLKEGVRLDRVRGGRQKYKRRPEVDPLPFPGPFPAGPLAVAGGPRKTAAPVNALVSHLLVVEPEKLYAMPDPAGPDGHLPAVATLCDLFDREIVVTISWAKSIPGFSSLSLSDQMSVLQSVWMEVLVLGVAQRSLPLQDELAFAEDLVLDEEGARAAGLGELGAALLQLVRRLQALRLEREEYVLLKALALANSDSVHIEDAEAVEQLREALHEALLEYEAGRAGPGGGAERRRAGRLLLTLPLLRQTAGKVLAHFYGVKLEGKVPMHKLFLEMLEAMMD
Summary of the method: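 HepG2 cells transiently transfected with multiplexed GAL4-UAS reporter units reading chimeric ERRa-Gal4 activity; 24 h compound exposure. Reporter mRNA measured by RT-PCR, 6-FAM labelling, HpaI digest and capillary electrophoresis; gain of signal fitted versus DMSO baseline.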

[5] = target: X-box-binding protein 1 (Homo sapiens) (UniProt P17861); assay: ATG_Xbp1_CIS: Attagene CIS-FACTORIAL HepG2 Assay for human X-box Binding Protein 1 (XBP1) (AID 2282972); conditions: HepG2 XBP1 cis-element reporter, Attagene multiplex; actives raise or lower the signal
Chain of X-box-binding protein 1 (Homo sapiens) (P17861 whole entry, looked up, the tested form may be a part): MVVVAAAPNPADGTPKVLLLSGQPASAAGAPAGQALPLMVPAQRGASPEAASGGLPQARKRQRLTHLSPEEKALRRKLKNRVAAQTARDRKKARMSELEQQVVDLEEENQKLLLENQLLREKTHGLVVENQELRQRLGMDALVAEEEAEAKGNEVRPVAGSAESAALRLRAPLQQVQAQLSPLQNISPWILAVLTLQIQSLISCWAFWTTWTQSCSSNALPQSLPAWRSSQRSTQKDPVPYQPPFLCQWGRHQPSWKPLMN
Summary of the method: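 Fluorescence-labelled cDNA fragments from reporter transcripts, separated by capillary electrophoresis, give the signal. Source: HepG2 cells transfected with promoter-driven reporter units, harvested 24 h post-dose. DMSO served as reference for bidirectional curve fitting.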

[6] = ATG_M_19_TRANS: Attagene TRANS-FACTORIAL HepG2 Assay for M19 Transcription Factor (Internal Marker) (AID 2282974; active = hit-call score of the fitted dose curve at least 0.9, where 1 is the maximum); conditions: HepG2 Attagene TRANS-FACTORIAL M19 internal marker reporter
Summary of the method: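 24 h chemical exposure of transiently transfected HepG2 (MRTU library). RNA → oligo(dT) RT → PCR → 6-FAM labelling → HpaI cut → CE fluorescence. Positive-direction fit vs DMSO baseline; background internal-marker readout.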

[7] = ATG_GAL4_TRANS: Attagene TRANS-FACTORIAL HepG2 Assay for GAL4 (Internal Marker) (AID 2282976; active = hit-call score of the fitted dose curve at least 0.9, where 1 is the maximum); conditions: HepG2 Attagene TRANS GAL4 internal marker reporter
Summary of the method: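 HepG2 cells transiently transfected with multiplexed GAL4-UAS reporter constructs were dosed for 24 h. Reporter mRNA was measured by RT-PCR, 6-FAM primer extension, HpaI digestion and capillary electrophoresis, and gain of signal was fitted relative to DMSO.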

[8] = target: Estrogen-related receptor gamma (Homo sapiens) (UniProt P62508); assay: ATG_ERRg_TRANS: Attagene TRANS-FACTORIAL HepG2 Assay for human Estrogen-Related Receptor gamma (ERRg) (AID 2282977; active = hit-call score of the fitted dose curve at least 0.9, where 1 is the maximum;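 also: hits increase reporter signal over DMSO so potencies reflect activators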); conditions: HepG2 Attagene TRANS reporter, ERRg transactivation
Chain of Estrogen-related receptor gamma (Homo sapiens) (P62508 whole entry, looked up, the tested form may be a part): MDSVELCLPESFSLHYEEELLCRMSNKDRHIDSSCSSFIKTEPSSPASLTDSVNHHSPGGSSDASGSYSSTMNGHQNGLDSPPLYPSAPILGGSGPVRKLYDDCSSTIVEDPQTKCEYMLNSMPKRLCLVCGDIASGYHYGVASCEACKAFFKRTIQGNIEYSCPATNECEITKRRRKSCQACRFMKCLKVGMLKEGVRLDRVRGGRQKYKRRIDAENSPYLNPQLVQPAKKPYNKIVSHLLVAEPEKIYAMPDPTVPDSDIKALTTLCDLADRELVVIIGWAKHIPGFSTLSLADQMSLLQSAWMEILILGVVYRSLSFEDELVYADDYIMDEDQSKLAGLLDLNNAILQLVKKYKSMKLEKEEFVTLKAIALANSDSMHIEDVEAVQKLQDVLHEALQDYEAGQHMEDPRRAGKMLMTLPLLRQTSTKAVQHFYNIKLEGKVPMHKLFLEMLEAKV
Summary of the method: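 Transient HepG2 transfectants, 24 h compound exposure, GAL4-UAS reporter mRNA by RT-PCR/6-FAM labelling/capillary electrophoresis; positive direction vs DMSO.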

[9] = target: Bile acid receptor (Homo sapiens) (UniProt Q96RI1); assay: ATG_FXR_TRANS: Attagene TRANS-FACTORIAL HepG2 Assay for Farnesoid X Receptor (FXR) (AID 2282979; active = hit-call score of the fitted dose curve at least 0.9, where 1 is the maximum;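 also: hits raise reporter mRNA above DMSO so AC50 marks FXR activation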); conditions: HepG2 Attagene TRANS FXR-GAL4 reporter transcription
Chain of Bile acid receptor (Homo sapiens) (Q96RI1 whole entry, looked up, the tested form may be a part): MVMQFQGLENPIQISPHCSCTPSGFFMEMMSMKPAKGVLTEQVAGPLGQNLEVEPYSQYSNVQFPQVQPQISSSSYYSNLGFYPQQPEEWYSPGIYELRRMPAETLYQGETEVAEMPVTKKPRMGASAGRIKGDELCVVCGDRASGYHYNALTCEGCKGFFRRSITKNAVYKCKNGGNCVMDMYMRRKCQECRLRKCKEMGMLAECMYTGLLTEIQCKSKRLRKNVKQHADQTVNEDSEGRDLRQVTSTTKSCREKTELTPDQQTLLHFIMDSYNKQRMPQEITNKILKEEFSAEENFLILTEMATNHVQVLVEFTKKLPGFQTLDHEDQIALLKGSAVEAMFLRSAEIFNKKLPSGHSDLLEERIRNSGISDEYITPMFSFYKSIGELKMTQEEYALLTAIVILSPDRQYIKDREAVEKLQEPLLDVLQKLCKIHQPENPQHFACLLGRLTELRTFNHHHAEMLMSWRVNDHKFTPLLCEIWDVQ
Summary of the method: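 HepG2 cells transiently transfected with reporter constructs in which a chimeric FXR-GAL4 protein drives a GAL4-UAS reporter; 24 h compound exposure. Reporter mRNA measured by RT-PCR, FAM labelling, HpaI digestion and capillary electrophoresis; gain-of-signal versus DMSO.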

[10] = target: Oxysterols receptor LXR-alpha (Homo sapiens) (UniProt Q13133); assay: ATG_LXRa_TRANS: Attagene TRANS-FACTORIAL HepG2 Assay for human Liver X Receptor alpha (LXRa) (AID 2282980; active = hit-call score of the fitted dose curve at least 0.9, where 1 is the maximum); conditions: HepG2 Attagene TRANS reporter, LXRa transactivation
Chain of Oxysterols receptor LXR-alpha (Homo sapiens) (Q13133 whole entry, looked up, the tested form may be a part): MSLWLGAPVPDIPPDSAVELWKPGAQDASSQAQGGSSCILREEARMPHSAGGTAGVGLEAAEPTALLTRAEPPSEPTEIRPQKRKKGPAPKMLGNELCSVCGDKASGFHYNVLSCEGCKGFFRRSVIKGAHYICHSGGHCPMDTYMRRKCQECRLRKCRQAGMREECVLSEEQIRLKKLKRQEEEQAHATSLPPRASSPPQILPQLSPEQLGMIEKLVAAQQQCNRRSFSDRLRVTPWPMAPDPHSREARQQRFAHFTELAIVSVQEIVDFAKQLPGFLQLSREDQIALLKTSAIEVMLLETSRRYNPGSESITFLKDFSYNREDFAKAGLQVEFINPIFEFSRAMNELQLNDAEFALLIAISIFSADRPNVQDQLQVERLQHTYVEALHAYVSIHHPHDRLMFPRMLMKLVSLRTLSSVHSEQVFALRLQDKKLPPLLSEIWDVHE
Summary of the method: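 HepG2 cells were transiently transfected with multiplexed reporter units driven by chimeric LXRa–GAL4 fusion proteins, then dosed for 24 h. Reporter mRNA was quantified by RT-PCR, fluorescent labelling and capillary electrophoresis; gain of signal fitted against DMSO baseline.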

[11] = ATG_M_32_TRANS: Attagene TRANS-FACTORIAL HepG2 Assay for M32 Transcription Factor (Internal Marker) (AID 2282984; active = hit-call score of the fitted dose curve at least 0.9, where 1 is the maximum); conditions: HepG2 Attagene TRANS M32 internal marker reporter
Summary of the method: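 Capillary electrophoresis of 6-FAM-labelled reporter fragments gives the signal; data fitted for gain over DMSO negative control. Source: HepG2 cells bearing transient multiple reporter transcription units, 24 h exposure.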

[12] = target: Transcriptional activator Myb (Homo sapiens) (UniProt P10242); assay: ATG_Myb_CIS: Attagene CIS-FACTORIAL HepG2 Assay for human Myeloblastosis (Myb) Proto-Oncogene Transcription Factor (AID 2282986); conditions: HepG2 Attagene CIS-FACTORIAL Myb reporter transcription; actives raise or lower the signal
Chain of Transcriptional activator Myb (Homo sapiens) (P10242 whole entry, looked up): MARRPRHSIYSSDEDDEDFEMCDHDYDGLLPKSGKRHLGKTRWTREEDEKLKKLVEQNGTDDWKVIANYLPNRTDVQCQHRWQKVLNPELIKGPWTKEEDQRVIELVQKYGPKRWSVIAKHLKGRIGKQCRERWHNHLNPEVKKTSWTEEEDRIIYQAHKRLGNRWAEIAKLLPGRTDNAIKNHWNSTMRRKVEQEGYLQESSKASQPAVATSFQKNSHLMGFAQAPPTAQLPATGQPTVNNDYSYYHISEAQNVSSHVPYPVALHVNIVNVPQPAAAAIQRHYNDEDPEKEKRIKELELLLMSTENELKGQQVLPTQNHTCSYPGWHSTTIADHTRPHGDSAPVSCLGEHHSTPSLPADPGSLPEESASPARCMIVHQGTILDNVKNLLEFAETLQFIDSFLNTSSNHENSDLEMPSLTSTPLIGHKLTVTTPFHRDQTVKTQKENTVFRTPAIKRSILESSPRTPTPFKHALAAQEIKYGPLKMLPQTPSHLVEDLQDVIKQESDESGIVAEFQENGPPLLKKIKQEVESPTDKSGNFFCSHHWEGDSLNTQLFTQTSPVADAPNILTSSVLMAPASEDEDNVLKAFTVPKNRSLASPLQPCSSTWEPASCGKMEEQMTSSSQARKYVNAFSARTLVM
Summary of the method: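 HepG2, transient MRTU transfection (cis-element promoters, endogenous TF activity), 24 h compound exposure. Readout: reporter mRNA via RT-PCR, 6-FAM labeling, HpaI digest, capillary electrophoresis. Gain/loss fit vs DMSO.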

[13] = target: Nuclear respiratory factor 1 (Homo sapiens) (UniProt Q16656); assay: ATG_NRF1_CIS: Attagene CIS-FACTORIAL HepG2 Assay for human Nuclear Respiratory Factor 1 (NRF1) Orphan Gene (AID 2282987); conditions: HepG2 NRF1 cis-element reporter, Attagene multiplex; actives raise or lower the signal
Chain of Nuclear respiratory factor 1 (Homo sapiens) (Q16656 whole entry, looked up): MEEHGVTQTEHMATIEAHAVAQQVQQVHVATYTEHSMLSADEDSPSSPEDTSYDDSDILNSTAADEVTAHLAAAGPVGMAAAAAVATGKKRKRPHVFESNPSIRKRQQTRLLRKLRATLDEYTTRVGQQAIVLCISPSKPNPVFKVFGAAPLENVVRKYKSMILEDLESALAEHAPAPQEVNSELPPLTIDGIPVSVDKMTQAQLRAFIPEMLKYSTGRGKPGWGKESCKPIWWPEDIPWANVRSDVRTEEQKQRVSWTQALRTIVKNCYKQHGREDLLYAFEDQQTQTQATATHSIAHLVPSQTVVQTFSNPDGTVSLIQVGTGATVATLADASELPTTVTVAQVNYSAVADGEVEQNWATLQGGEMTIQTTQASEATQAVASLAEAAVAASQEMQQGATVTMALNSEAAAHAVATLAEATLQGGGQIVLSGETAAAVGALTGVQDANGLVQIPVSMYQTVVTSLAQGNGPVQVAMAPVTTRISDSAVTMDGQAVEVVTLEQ
Summary of the method: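 Endogenous NRF1-driven reporter transcription measured in transiently transfected human HepG2 liver cells. Readout: reporter mRNA by RT-PCR and capillary electrophoresis with fluorescence detection, 24 h post-dosing. Gain or loss of signal fitted relative to DMSO baseline.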

[14] = ATG_NFI_CIS: Attagene CIS-FACTORIAL HepG2 Assay for human Nuclear Factor I (NFI) (AID 2282989); conditions: HepG2 cis-regulatory reporter, NFI response element transcription; actives raise or lower the signal
Summary of the method: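 After transient transfection of HepG2 with cis-promoter reporter constructs and 24 h dosing, RNA is reverse-transcribed, amplified, 6-FAM end-labelled and HpaI-digested before capillary analysis. Bidirectional curve fitting against DMSO.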

[15] = target: Myc proto-oncogene protein (Homo sapiens) (UniProt P01106); assay: ATG_Myc_CIS: Attagene CIS-FACTORIAL HepG2 Assay for human Myelocytomatosis (Myc) Proto-Oncogene Transcription Factor (AID 2282990); conditions: HepG2, Attagene cis-reporter transcription factor activity; actives raise or lower the signal
Chain of Myc proto-oncogene protein (Homo sapiens) (P01106 whole entry, looked up, the tested form may be a part): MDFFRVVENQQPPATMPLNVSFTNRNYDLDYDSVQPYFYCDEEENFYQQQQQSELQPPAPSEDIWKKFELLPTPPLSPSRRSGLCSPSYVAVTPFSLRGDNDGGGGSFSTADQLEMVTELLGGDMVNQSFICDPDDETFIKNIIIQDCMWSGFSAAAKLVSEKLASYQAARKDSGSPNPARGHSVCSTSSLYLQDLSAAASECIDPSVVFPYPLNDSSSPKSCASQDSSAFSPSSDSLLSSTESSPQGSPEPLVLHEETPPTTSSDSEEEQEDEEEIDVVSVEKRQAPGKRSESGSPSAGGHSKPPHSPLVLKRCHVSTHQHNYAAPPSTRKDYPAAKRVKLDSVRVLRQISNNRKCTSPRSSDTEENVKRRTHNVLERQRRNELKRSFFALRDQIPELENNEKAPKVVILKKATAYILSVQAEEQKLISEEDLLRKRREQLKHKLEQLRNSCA
Summary of the method: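 Fluorescence intensity of reporter-specific cDNA fragments, separated by capillary electrophoresis, gives the signal. Transfected HepG2 cells carrying cis-promoter reporter constructs are incubated with compound for 24 h; DMSO serves as baseline.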

[16] = target: Nuclear receptor subfamily 1 group I member 3 (Homo sapiens) (UniProt Q14994); assay: ATG_CAR_TRANS: Attagene TRANS-FACTORIAL HepG2 Assay for human Constitutive Androstane Receptor (CAR) (AID 2282969; active = hit-call score of the fitted dose curve at least 0.9, where 1 is the maximum;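 also: activators raise reporter mRNA above DMSO so AC50 marks induction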); conditions: HepG2 Attagene TRANS-FACTORIAL CAR reporter
Chain of Nuclear receptor subfamily 1 group I member 3 (Homo sapiens) (Q14994 whole entry, looked up, the tested form may be a part): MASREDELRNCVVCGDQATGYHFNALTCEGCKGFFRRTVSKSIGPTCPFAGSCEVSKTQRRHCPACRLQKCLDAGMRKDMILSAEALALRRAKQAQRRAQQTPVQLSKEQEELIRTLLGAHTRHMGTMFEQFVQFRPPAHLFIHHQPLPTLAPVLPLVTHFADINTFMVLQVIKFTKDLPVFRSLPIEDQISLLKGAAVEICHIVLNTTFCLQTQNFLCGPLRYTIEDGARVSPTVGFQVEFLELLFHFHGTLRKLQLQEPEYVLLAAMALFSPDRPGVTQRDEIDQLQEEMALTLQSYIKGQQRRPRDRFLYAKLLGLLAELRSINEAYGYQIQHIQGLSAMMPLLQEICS
Summary of the method: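 HepG2 cells transiently transfected with GAL4-UAS reporter units; TRANS format reads activity of exogenous chimeric NR-Gal4 protein. After 24 h dosing, reporter mRNA quantified by RT-PCR, 6-FAM labelling and capillary electrophoresis; gain of signal fitted against DMSO.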

[17] = target: Glucocorticoid receptor (Homo sapiens) (UniProt P04150); assay: ATG_GR_TRANS: Attagene TRANS-FACTORIAL HepG2 Assay for human Glucocorticoid Receptor (GR) (AID 2282978; active = hit-call score of the fitted dose curve at least 0.9, where 1 is the maximum;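 also: activators score as hits since higher reporter transcript over DMSO is fitted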); conditions: HepG2 Attagene TRANS GR reporter, mRNA transcription
Chain of Glucocorticoid receptor (Homo sapiens) (P04150 whole entry, looked up, the tested form may be a part): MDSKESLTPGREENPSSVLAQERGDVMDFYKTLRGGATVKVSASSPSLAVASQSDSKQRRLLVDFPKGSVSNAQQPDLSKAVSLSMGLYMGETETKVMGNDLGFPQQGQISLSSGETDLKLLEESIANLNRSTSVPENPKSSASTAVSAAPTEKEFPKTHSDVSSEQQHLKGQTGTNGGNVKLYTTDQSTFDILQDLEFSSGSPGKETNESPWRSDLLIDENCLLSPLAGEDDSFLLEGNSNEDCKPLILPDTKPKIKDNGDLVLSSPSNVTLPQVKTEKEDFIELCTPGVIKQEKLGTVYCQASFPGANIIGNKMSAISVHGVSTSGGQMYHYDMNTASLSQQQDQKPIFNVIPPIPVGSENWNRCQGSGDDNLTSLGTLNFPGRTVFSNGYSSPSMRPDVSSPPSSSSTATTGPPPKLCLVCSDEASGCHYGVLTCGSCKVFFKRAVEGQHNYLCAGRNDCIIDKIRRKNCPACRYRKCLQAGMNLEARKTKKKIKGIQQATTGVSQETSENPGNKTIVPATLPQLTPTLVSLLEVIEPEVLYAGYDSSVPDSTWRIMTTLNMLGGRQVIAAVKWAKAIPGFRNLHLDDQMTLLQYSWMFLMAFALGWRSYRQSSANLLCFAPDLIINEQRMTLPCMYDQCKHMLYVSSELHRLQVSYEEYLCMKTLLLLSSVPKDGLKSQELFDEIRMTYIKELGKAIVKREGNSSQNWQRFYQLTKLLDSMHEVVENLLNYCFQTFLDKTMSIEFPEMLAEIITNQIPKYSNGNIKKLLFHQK
Summary of the method: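 Transient MRTU transfection of HepG2 (GAL4-UAS reporters, exogenous NR-GAL4 chimeras), 24 h dosing. Readout: reporter transcript via RT-PCR + capillary electrophoresis fluorescence. Positive direction vs DMSO baseline.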

[18] = ATG_M_06_TRANS: Attagene TRANS-FACTORIAL HepG2 Assay for M06 Transcription Factor (Internal Marker) (AID 2282983; active = hit-call score of the fitted dose curve at least 0.9, where 1 is the maximum); conditions: HepG2 Attagene TRANS M06 internal marker reporter
Summary of the method: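 HepG2 cells transiently transfected with multiplexed GAL4-UAS reporter transcription units; after 24 h compound exposure, reporter mRNA measured by RT-PCR, FAM-labelled primer extension, HpaI digestion and capillary electrophoresis. Gain-of-signal fitted versus DMSO baseline; background control readout.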

Measured: outcome

COC(=O)c1c(Cl)c(Cl)c(C(=O)OC)c(Cl)c1Cl
not listed: [16] | [17] | [18]
inactive: all other assays above

CCCC(=O)OCC
inactive: [1] | [2] | [3] | [16] | [5] | [6] | [17] | [13] | [14] | [15]

Cc1ccc(S(=O)(=O)O)cc1C
inactive: [1] | [2] | [3] | [16] | [5] | [6] | [10] | [11] | [13] | [14]

CCCCCCCCCCCCc1ccccc1
not listed: [4] | [6] | [7] | [9] | [17]
inactive: all other assays above

CC/C(=C\C(=N/O)C(N)=O)C(C)[N+](=O)[O-] (stereo not given)
not listed: [8] | [9] | [15] | [16] | [18]
inactive: all other assays above

CCOC(=O)CC(CC(=O)OCC)(OC(C)=O)C(=O)OCC
not listed: [4] | [7] | [8] | [9] | [12] | [17] | [18]
inactive: all other assays above

O=C(O)CCN(C1(C(=O)NO)CCCC1)S(=O)(=O)c1ccc(Oc2ccc(F)cc2)cc1
inactive: [1] | [2] | [3] | [16] | [5] | [6] | [12] | [13] | [14]

CC(C)CCCCCCCOC(=O)CCCCC(=O)OCCCCCCCC(C)C
not listed: [4] | [8] | [9] | [18]
inactive: all other assays above

Cc1ccc(N)cc1O
not listed: [4] | [6] | [7] | [8] | [9] | [10] | [11]
inactive: all other assays above

Clc1nc(Cl)c(Cl)c(Cl)c1Cl
not listed: [4] | [9] | [10] | [17]
inactive: all other assays above
